Laboratory results as given in PubChem BioAssay (NCI).
Compounds without any hit were thinned out: in the full panel of roughly 83,000, 20% have a hit.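 A percent growth of 40 corresponds to 60% growth inhibition; 0 means no net growth; -100 means all cells died. Active threshold: below 10.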 Calls of active or inactive are those of the source.

What follows are compounds tested on MDA-MB-468 breast (assay: NCI-60 one-dose screen, 48 h (100 = growth as untreated, 0 = no growth, -100 = all killed)). Settings: 10 µM unless noted.

SMILES | growth
O=[N+]([O-])c1ccc2c(c1)Cc1cc(I)ccc1-2 | 105% (inactive)
CC(=O)Nc1cc2c(cc1Cl)Cc1cc(Cl)ccc1-2 | -50.2% (active)
Clc1ccc([C@@H]2C[C@@H]3Cc4cc(Br)c5ccccc5c4N2O3)c(Cl)c1 | 59.2% (inactive)
CCN1C(=O)N(CC)C2C1NC(=S)N2/N=C/C=C/c1ccccc1OC (stereo not given) | -0.348% (active)
NCCCNc1nc2ccccc2c2c(=O)c3cc(OC(F)(F)F)ccc3sc12 | -69.8% (active)
Cc1ccc(C(=O)CSc2nc3ccccc3c(=O)n2C)cc1 | 82.6% (inactive)
Cc1ccc(NC(=O)CNc2cc(C(N)=O)cc(F)c2C)c(Cl)c1 | 105% (inactive)
N#Cc1c(-c2ccc(Cl)cc2)cc(-c2cc(O)ccc2O)nc1N | 19.4% (inactive)
O=[N+]([O-])c1ccc(-c2cc3c(Nc4ccc(Cl)c(C(F)(F)F)c4)ncnc3s2)cc1 | -10.2% (active)
Nc1c(C(=O)Nc2ccccc2)sc2nc3c(cc12)C(=O)CCC3 | 4.62% (active)
Cc1c2cnccc2c(C)c2c1c1cc(O)ccc1n2C(C)C | 24.3% (inactive)
C[C@@H](Oc1cc(-c2cnn(C3CCNCC3)c2)cnc1N)c1c(Cl)ccc(F)c1Cl | -79.8% (active)
Cc1cccc(/C=C/c2c(C(=O)/C=C/c3ccccc3)c(C)nc3ccccc23)c1 | -51.1% (active)
O=S(=O)(Nc1cc(Sc2cccc3cccnc23)c(O)c2ccccc12)c1ccccc1 | -42.6% (active)
COc1ccc(/C=C/c2nc(Nc3ccc(Cl)cc3)c3ccccc3n2)cc1 | 28.1% (inactive)
COc1ccc(/C=C/C(=O)Nc2cccnc2Nc2ccc(F)cc2)cc1 | 84% (inactive)
CCOC(=O)C1=CSC2=NC3=C(CCC/C3=C\c3cc(OC)c(OC)c(OC)c3)C(c3cc(OC)c(OC)c(OC)c3)N12 (stereo not given) | 33.8% (inactive)
COC(=O)[C@H](Cc1ccccc1)NC(=O)[C@@H](OC)[C@@H]1Cc2cc3cc(OC4CC(OC5CC(O)C(O)C(C)O5)C(O)C(C)O4)c(C)c(O)c3c(O)c2C(=O)[C@H]1OC1CC(OC2CC(OC3CC(C)(O)C(O)C(C)O3)C(O)C(C)O2)C(O)C(C)O1 (stereo not given in full) | -36.7% (active)
CS(=O)CCCCCN=C=S (stereo not given) | -11.3% (active)
NS(=O)(=O)c1ccc(CN2C(=O)c3cccc4cccc(c34)C2=O)cc1 | 98.2% (inactive)

SMILES | growth
CC(O)C(NC(=O)C1CCCN1C(=O)CNC(=O)C1CC(=O)NCC(=O)NC(Cc2c[nH]c3ccccc23)C(=O)NC(Cc2ccc(O)cc2)C(=O)NCC(=O)NC(CO)C(=O)NC(CCC(N)=O)C(=O)NC(Cc2c[nH]c3ccccc23)C(=O)N1)C(=O)NCC(=O)NC(CCC(N)=O)C(=O)NC(CCCNC(=N)N)C(=O)NC(CC(=O)O)C(=O)O (stereo not given) | 100% (inactive)
O=C1CCN2C(=O)Nc3ccccc3C2C1 (stereo not given) | 109% (inactive)
COc1ccc(-c2nc(-c3ccccc3)c(-c3ccccc3)[nH]2)cc1OC1CCCCC1 | 73.1% (inactive)
O=C(N/N=C/c1ccccc1O)Nc1nn[nH]n1 | 97.6% (inactive)
CC/C=C\C[C@H](O)C/C=C1/C(=O)C=C[C@@H]1C/C=C\CCCC(=O)N(C)C | -67.8% (active)
N#C/C(=C\c1ccc(Br)cc1)n1nnc2cc(F)c(F)cc21 | -6.6% (active)
CS(=O)(=O)Nc1cc(-c2ccc3ncnc(Nc4ccc(F)c(Cl)c4)c3c2)ccc1Cl | -32% (active)
CC1=CCc2ccccc21 | 115% (inactive)
CCCCCn1ncc(-c2c(O)c(O)cc3c(O)c(-c4c(C)cc5c(-c6cnn(CCCCC)n6)c(O)c(O)cc5c4O)c(C)cc23)n1 | -2.7% (active)
Cn1cc(-c2nonc2-c2c[nH]c3ccccc23)c2cc(Br)ccc21 | 59.5% (inactive)
COc1ccc(-c2nc3sc(-c4ccc(Cl)cc4)cn3n2)cc1 | 33.4% (inactive)
COC(=O)Nc1nc2ccc(C3(c4ccc(F)cc4)OCCO3)cc2[nH]1 | 23.3% (inactive)
CCN(CC)CCn1c2ccc(OC)cc2c2sc3cc(O)ccc3c(=O)c21 | 60.3% (inactive)
Cn1cc(C(=O)c2nc(-c3c[nH]c4ccc(F)cc34)no2)c2cc(F)ccc21 | 107% (inactive)
N#CSCC1CC(O)(c2ccccc2)C(c2ccccc2)C(c2ccc(Cl)cc2)O1 (stereo not given) | -58.9% (active)
Nc1ccc(S(=O)(=O)O)c2ccc(N=Nc3ccc(N=Nc4ccc(S(=O)(=O)O)cc4)c4ccccc34)c(O)c12 | 96.6% (inactive)
COc1ccc2c(c1)N(CCO)C1=C(C(=O)OC1)C2c1cccc(Br)c1 (stereo not given) | 12.9% (inactive)
N#Cc1c(-c2ccc(F)cc2)cc(-c2cccc(Cl)c2)[nH]c1=O | 81.4% (inactive)
O=C(/C=C/c1ccc(F)cc1)c1ccc(Nc2nc(NCCO)nc(Nc3ccc(Cl)cc3)n2)cc1 | 57.8% (inactive)
O=C1/C(=C/c2ccc(O)cc2)CSc2ccc(Cl)cc21 | 30.2% (inactive)
